In ChEMBL document CHEMBL1961873, “Compounds: GSK PKIS; Assays: Nanosyn kinase panel” (2012):
Several values for one entry are separate records, joined by “and”; a condition that tells them apart may be missing. Equal values may be shown once.

Tests used:
[1] = molecular target: T1, Inhibitor of nuclear factor kappa-B kinase subunit epsilon (Homo sapiens) (UniProt Q14164); settings: at 1 µM;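 also: reported values are averaged percent inhibition figures against human IKKε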
T1 sequence (whole entry): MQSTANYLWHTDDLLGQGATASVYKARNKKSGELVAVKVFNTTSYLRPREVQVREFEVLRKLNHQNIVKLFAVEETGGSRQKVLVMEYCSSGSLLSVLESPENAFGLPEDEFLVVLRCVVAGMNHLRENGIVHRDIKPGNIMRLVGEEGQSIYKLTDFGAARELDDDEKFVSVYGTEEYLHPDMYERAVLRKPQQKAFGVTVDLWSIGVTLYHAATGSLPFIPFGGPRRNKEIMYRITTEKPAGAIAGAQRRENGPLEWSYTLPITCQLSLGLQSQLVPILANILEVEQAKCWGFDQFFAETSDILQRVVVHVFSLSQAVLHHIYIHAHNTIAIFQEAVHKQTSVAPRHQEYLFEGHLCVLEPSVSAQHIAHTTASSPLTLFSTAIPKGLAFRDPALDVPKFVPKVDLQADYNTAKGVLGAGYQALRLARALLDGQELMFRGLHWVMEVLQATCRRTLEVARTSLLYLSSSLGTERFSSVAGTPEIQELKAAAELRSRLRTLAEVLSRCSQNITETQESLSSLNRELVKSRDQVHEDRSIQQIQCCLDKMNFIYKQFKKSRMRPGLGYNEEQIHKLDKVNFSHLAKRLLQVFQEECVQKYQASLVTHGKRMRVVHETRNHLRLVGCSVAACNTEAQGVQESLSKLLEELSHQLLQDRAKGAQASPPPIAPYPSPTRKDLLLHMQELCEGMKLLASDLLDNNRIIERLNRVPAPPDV

[2] = molecular target: T2, Serine/threonine-protein kinase Nek1 (Homo sapiens) (UniProt Q96PY6); settings: at 0.1 µM
T2 sequence (whole entry): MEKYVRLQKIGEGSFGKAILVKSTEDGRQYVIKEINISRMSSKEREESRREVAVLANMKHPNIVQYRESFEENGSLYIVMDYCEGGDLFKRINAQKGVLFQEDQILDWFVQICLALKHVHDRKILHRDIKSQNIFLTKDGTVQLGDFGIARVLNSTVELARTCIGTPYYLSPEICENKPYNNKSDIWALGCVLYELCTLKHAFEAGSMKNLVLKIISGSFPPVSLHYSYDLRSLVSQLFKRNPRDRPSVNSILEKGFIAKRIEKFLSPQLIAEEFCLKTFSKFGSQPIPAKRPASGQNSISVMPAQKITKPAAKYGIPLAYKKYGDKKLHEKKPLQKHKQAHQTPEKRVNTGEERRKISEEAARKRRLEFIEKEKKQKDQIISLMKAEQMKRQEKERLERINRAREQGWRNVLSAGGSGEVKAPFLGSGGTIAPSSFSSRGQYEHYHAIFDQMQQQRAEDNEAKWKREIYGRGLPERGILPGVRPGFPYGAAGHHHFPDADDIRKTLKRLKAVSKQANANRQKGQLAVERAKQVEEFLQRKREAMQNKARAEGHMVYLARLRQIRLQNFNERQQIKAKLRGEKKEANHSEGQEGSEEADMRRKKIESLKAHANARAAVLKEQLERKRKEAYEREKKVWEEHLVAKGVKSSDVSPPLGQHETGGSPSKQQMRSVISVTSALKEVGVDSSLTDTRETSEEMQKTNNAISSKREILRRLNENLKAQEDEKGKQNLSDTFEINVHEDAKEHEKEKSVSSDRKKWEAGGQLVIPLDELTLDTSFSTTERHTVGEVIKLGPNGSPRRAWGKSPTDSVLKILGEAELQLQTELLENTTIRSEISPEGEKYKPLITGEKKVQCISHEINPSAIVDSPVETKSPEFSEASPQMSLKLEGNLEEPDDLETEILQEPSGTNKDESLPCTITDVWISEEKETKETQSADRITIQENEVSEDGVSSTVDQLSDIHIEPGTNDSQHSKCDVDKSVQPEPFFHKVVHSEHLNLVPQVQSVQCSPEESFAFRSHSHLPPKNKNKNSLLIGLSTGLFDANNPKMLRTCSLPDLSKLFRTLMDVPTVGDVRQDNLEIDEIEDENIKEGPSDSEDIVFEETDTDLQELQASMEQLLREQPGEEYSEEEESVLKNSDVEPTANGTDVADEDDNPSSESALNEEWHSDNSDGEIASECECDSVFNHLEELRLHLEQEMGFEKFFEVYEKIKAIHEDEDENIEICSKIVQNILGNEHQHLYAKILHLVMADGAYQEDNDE

[3] = molecular target: T2, Serine/threonine-protein kinase Nek1 (Homo sapiens); settings: at 1 µM
[4] = molecular target: T3, Serine/threonine-protein kinase Nek2 (Homo sapiens) (UniProt P51955); settings: at 0.1 µM
T3 sequence (whole entry): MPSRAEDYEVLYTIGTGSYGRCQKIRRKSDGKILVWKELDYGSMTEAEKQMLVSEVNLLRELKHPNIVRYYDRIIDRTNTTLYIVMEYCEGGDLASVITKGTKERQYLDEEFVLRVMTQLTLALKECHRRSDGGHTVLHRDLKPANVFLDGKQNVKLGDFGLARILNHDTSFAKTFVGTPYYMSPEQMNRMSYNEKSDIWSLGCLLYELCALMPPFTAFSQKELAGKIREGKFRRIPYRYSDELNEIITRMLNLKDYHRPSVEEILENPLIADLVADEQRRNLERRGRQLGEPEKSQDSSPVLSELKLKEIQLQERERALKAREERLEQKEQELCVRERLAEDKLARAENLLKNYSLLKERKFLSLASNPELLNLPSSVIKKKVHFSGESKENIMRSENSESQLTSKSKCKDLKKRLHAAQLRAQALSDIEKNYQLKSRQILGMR

[5] = molecular target: T3, Serine/threonine-protein kinase Nek2 (Homo sapiens); settings: at 1 µM
[6] = molecular target: Serine/threonine-protein kinase Nek6 (Homo sapiens) (UniProt Q9HC98); settings: at 0.1 µM
[7] = molecular target: Serine/threonine-protein kinase Nek6 (Homo sapiens) (UniProt Q9HC98); settings: at 1 µM
[8] = molecular target: Serine/threonine-protein kinase Nek7 (Homo sapiens) (UniProt Q8TDX7); settings: at 0.1 µM
[9] = molecular target: Serine/threonine-protein kinase Nek7 (Homo sapiens) (UniProt Q8TDX7); settings: at 1 µM
[10] = molecular target: T4, Serine/threonine-protein kinase Nek9 (Homo sapiens) (UniProt Q8TD19); settings: at 0.1 µM;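 also: reported value is the mean percent inhibition of NEK9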
T4 sequence (whole entry): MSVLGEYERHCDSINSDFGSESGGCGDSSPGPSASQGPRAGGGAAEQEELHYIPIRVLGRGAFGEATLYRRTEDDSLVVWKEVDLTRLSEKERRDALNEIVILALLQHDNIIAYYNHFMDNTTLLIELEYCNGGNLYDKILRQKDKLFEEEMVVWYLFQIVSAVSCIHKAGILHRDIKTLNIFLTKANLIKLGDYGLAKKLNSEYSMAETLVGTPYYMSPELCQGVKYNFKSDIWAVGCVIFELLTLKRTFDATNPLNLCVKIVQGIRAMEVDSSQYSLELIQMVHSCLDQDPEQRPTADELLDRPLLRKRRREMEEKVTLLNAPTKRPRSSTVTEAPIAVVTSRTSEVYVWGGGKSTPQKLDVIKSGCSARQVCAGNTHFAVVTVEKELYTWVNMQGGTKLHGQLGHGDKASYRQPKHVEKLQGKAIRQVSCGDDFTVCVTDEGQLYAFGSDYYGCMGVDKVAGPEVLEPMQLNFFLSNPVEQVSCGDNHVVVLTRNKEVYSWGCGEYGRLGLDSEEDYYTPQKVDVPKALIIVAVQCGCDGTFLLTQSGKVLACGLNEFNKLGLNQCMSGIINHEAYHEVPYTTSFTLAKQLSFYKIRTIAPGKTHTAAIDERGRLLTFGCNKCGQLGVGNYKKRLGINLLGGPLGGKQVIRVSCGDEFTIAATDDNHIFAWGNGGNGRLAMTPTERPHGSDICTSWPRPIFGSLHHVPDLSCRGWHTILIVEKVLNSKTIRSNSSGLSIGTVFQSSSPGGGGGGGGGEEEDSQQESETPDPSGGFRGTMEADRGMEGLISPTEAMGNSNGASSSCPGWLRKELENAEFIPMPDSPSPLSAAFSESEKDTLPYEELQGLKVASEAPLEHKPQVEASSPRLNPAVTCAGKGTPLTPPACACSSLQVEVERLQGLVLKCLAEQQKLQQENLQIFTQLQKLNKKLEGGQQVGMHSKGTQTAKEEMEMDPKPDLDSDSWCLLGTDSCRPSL

Sequence of Serine/threonine-protein kinase Nek7 (Homo sapiens) (Q8TDX7 whole entry, looked up): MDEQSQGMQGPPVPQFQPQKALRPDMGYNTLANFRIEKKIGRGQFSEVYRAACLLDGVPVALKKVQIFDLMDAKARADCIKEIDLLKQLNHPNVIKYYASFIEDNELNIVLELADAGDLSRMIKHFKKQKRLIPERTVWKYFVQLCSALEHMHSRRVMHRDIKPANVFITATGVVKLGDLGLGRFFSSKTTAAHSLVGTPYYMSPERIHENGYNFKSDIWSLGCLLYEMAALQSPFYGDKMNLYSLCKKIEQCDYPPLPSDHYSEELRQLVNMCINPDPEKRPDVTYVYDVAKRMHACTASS
Sequence of Serine/threonine-protein kinase Nek6 (Homo sapiens) (Q9HC98 whole entry): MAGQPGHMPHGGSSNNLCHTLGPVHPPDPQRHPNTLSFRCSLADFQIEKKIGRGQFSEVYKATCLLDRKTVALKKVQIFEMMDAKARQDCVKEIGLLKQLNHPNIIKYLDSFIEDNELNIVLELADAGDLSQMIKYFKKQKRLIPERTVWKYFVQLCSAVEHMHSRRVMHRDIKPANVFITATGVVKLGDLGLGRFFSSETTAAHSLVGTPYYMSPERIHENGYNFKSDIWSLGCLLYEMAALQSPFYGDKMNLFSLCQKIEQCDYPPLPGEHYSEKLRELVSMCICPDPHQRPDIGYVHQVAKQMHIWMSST

Structure (SMILES)	inhibition [1]	inhibition [2]	inhibition [3]	inhibition [4]	inhibition [5]	inhibition [6]	inhibition [7]	inhibition [8]	inhibition [9]	inhibition [10]
CC(C)c1ccc(-c2cc(-c3c[nH]nc3-c3ccccn3)ccn2)cc1	1.35%	0.4%	0.95%	1.77%	1.63%	1.08%	-0.92%	2.44%	0.94%	3.68%
COc1ccc(-c2nn3ncccc3c2-c2ccnc(Nc3ccc(F)c(F)c3)n2)cc1	88.2%	1.08%	2.15%	3.89%	2.89%	3.33%	5.18%	3.7%	4.42%	7.45%
CN(c1ccc(NC(=O)NCCN2CCOCC2)cc1)c1ccnc(Nc2ccc(CS(C)(=O)=O)cc2)n1	95.2%	2.09%	4.64%	2.52%	1.94%	3.82%	3.91%	3.06%	3.17%	5.2%
CCn1c(-c2nonc2N)nc2cncc(C(=O)NCCNC)c21	17.6%	2.71%	5.36%	6.66%	6.84%	-0.45%	0.9%	3.5%	4.72%	7.8%
O=C1Nc2ccccc2/C1=C1\CCc2cc(O)ccc21	20.3%	3.11%	4.37%	7.09%	5.47%	1.9%	1.99%	5.62%	4.31%	8.42%
CC1=C(C(=O)Nc2ccc3[nH]nc(C)c3c2)C(c2ccc(C(F)(F)F)cc2)CC(=O)N1 (stereo not given)	2.46%	1.56%	2.57%	3.16%	3.29%	1.24%	-1.35%	3.34%	2.74%	1.92%
COc1cc(Nc2ncc(-c3ccccc3)o2)cc(OC)c1	10.9%	1.83%	4.11%	5.36%	5.95%	3.13%	1.56%	3.14%	5.01%	10.4%
Cc1cc(O)cc(C)c1/C=C/c1cncc(C(=O)OC(C)(C)C)c1	91.7%	2.47%	4.15%	3.29%	2.53%	1.87%	2.59%	-2.32%	3.53%	8.55%
CCS(=O)(=O)c1ccc(OC)c(Nc2ncc(-c3cccc(C(C)=O)c3)o2)c1	5.1%	1.59%	4.9%	3.34%	2.2%	3.06%	3.18%	2.79%	3.24%	5.45%
Cn1c(-c2nonc2N)nc2cnccc21	6.44%	1.82%	3.22%	4.27%	3.27%	3.89%	-0.49%	3.76%	3.15%	12.2%
Nc1nonc1-c1nc2cnccc2n1C1CC1	11.3% and 10.2%	1.72% and 1.48%	6.39% and 2.72%	5.51% and 2.84%	4.67% and 4.04%	3.25% and -0.01%	-0.06% and 2.15%	3.77% and 4.5%	2.89% and 3.28%	8.67% and 3.36%
COc1ccc(Nc2ncc(-c3ccccc3)o2)cc1OC	4.37%	0.52%	5.19%	0.8%	2.25%	0.31%	-2.42%	1.23%	0.83%	-0.52%
N#Cc1ccc2c(-c3ccnc(NC4CC4)n3)c(-c3ccc(F)cc3)nn2c1	3.7%	0.87%	2.03%	2.22%	1.83%	1.63%	1.52%	1.73%	2.38%	3.27%
NS(=O)(=O)c1ccc(N/N=C2\C(=O)Nc3ccc(C(=O)NCc4ccncc4)cc32)cc1	49.1%	1.96%	4.03%	4.39%	3.78%	3.86%	5.08%	3.8%	4.4%	9.13%
c1ccc(-c2n[nH]cc2-c2ccnc(-c3ccc(OCCn4ccnc4)cc3)c2)nc1	2.18%	0.35%	2.46%	0.51%	1.73%	0.49%	4.21%	2.27%	2.32%	2.13%
CCCNc1cccc(-n2ncc3c(N/N=C/c4ccncc4)ncnc32)c1	13.4%	0.28%	7.87%	-1.07%	0.85%	4.08%	2.63%	-1.02%	-0.91%	1.01%
